Assay outcomes (PubChem BioAssay)
GDH-TPI counter-1: inhibits GDH-TPI coupling enzymes, artifact for Mtb FBA screen; GDH-TPI coupled enzyme counterscreen, NADH absorbance; inhibition, % at 4.8 µM; hit rate 1.2% among 360,000; AID 588335; in the data active = inhibition above about 30%
Mtb BioA inh: BioA (M. tuberculosis) enzyme inhibition; inhibition, % at 9.99 µM; hit rate 0.096% among 360,000; purified M. tuberculosis BioA enzyme, plate reader; in the data active = inhibition above about 40%; inconclusive = no clear call, values can overlap the other calls
Mtb FBA inh: Mtb fructose-bisphosphate aldolase inhibition. P9WQA3. purified M. tuberculosis FBA, fluorescence read-out. inhibition, % at 1 µM. hit rate 2.3% among 360,000
Target sequence (P9WQA3 whole entry, looked up): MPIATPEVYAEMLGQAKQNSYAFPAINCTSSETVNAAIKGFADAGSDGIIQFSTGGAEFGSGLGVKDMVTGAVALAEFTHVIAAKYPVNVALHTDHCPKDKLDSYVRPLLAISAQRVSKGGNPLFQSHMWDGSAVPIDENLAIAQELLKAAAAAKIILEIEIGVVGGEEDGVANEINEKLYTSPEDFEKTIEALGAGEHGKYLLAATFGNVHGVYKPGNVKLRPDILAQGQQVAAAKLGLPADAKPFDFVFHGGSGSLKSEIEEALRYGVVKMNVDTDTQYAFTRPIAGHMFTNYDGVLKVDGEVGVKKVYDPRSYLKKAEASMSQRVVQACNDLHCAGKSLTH
FadD28 FP inh: blocks FadD28 binding to the bisubstrate probe. fluorescence polarization. inhibition, % at 12.5 µM. hit rate 0.22% among 360,000. AID 588549; in the data active = inhibition above about 8.5%, passing the limit was not always enough; inconclusive = no clear call, values can overlap the other calls
Mtb hypoxia inh: reduces hypoxia-regulated biosensor signal in M. tuberculosis; M. tuberculosis hypoxia-regulated fluorescent reporter, fluorescence; fluorescence inhibition, % (concentration not given with the values); hit rate 0.1% among 300,000; in the data active = fluorescence inhibition mostly above about 23%, no sharp cut-off; inactive = mostly below about 17%
Mtb FBA inh conf: Mtb FBA inhibition, confirmed. shares compounds with Mtb FBA inh. purified M. tuberculosis FBA, fluorescence read-out. inhibition, % at 1 µM. hit rate 78% among 5,600
GDH-TPI counter-2: inhibits GDH-TPI coupling enzymes, flagging Mtb FBA hits; shares compounds with Mtb FBA inh; GDH-TPI coupled enzyme counterscreen, fluorescence; inhibition, % at 1 µM; hit rate 81% among 5,600; AID 652141; in the data active = inhibition above about 10%
Large screens that a line does not name were inactive (follow-up assays come after a bar, where shown). Hits are enriched below; roughly 2.9% of the tested compounds scored in any of these assays. Rule as the data show it, unless noted: active = inhibition above about 27%; inactive = the rest.

Cc1ccccc1S(=O)(=O)c1cc2ccccc2nc1N	Mtb FBA inh 46 | Mtb FBA inh conf active | GDH-TPI counter-2 active
COc1cc(/C=N/N=C2/C(=O)Nc3ccccc32)ccc1O	none (no result: Mtb hypoxia inh)
O=S(=O)(Nc1nc2ccccc2nc1N1CCc2ccccc2C1)c1ccc(Cl)cc1	GDH-TPI counter-1 32.1, Mtb FBA inh 65.5 (no result: Mtb hypoxia inh) | Mtb FBA inh conf active | GDH-TPI counter-2 active
C=C1CC(C(=O)N/N=C/c2ccc(O)cc2)C1	none (no result: Mtb BioA inh, Mtb hypoxia inh)
CCOC(=O)C1CCN(C(=O)CCc2c(C)nc3cc(-c4ccc(OC)cc4OC)nn3c2C)CC1	Mtb FBA inh 50.1 (no result: Mtb BioA inh) | Mtb FBA inh conf 99.6 | GDH-TPI counter-2 67.5
Cc1cc2oc(=O)c3c(c2cc1OCc1nn[nH]n1)CCCC3	none
C=CCOc1ccc(C2C(C#N)=C(N)N(Nc3ccccc3)C3=C2C(=O)CCC3)cc1OC (stereo not drawn)	Mtb FBA inh 29 | Mtb FBA inh conf 124 | GDH-TPI counter-2 91
CN(C)c1ccc(-c2ccnc3c2CC(C)(C(=O)NCC2CC2)O3)cc1 (stereo not drawn)	Mtb FBA inh 35.1 (no result: Mtb hypoxia inh) | Mtb FBA inh conf active | GDH-TPI counter-2 164.3
COCCCNC(=S)NCCCNc1nc2cc(C)cc(C)c2cc1C#N	Mtb FBA inh 47.3 (no result: Mtb BioA inh) | Mtb FBA inh conf inactive | GDH-TPI counter-2 inactive
CCN1CCCC1CNC(=O)c1cc2c(OC)cccc2[nH]1 (stereo not drawn)	Mtb FBA inh 30.3 | Mtb FBA inh conf 61.1 | GDH-TPI counter-2 34.0
CCOC(=O)c1cn(Cc2ccccc2)c2cc(C)nn2c1=O	Mtb FBA inh 53 (no result: Mtb BioA inh) | Mtb FBA inh conf 103 | GDH-TPI counter-2 86
CN(C(=O)COC(=O)c1cnc(Cl)c(Cl)c1)C1CCS(=O)(=O)C1 (stereo not drawn)	none
CO[C@H]1CN(C)C(=O)c2cc(NC(C)=O)ccc2OC[C@H](C)N(Cc2cc(F)ccc2F)C[C@@H]1C	none (no result: GDH-TPI counter-1, Mtb FBA inh, FadD28 FP inh, Mtb hypoxia inh)
COc1cccc(-c2nc(C(=O)NCCCN3CCOCC3)cc3c2[nH]c2ccccc23)c1	Mtb FBA inh 38.4 (no result: Mtb hypoxia inh) | Mtb FBA inh conf inactive | GDH-TPI counter-2 inactive
Fc1ccc(NC(=S)Nc2cccc3ccccc23)cc1	none
COc1ccc2c(c1OC)C(=O)N1C(C(=O)O)Cc3c([nH]c4ccccc34)C21 (stereo not drawn)	Mtb FBA inh 36 | Mtb FBA inh conf 107 | GDH-TPI counter-2 89
O=C(c1cccn2c(=O)c3ccccc3nc12)N1CCN(Cc2ccc3c(c2)OCO3)CC1	none
Nc1nc2sc3c(c2cc1C(=O)N1CCOCC1)CCCC3	Mtb FBA inh 32 | Mtb FBA inh conf 56 | GDH-TPI counter-2 54
CCCC(=O)N=C1SC2CS(=O)(=O)CC2N1c1ccc(-c2nc3ccc(C)cc3s2)cc1 (stereo not drawn)	Mtb FBA inh 53.2 | Mtb FBA inh conf 140.6 | GDH-TPI counter-2 103.0
Cc1cc(C)c2cc(C#N)c(NCCCNC(=O)c3cccnc3)nc2c1	Mtb FBA inh 46.7 (no result: Mtb BioA inh, Mtb hypoxia inh) | Mtb FBA inh conf 31.8 | GDH-TPI counter-2 30.2
Cc1noc(C)c1NC(=O)N(C)C[C@@H]1Oc2ccc(NC(=O)Cc3cn(C)c4ccccc34)cc2C(=O)N([C@@H](C)CO)C[C@@H]1C	none (no result: GDH-TPI counter-1, Mtb FBA inh, FadD28 FP inh, Mtb hypoxia inh)
CCc1cccc(NC(=S)Nc2cccc3ccccc23)c1	Mtb FBA inh 46.1 | Mtb FBA inh conf 86.1 | GDH-TPI counter-2 76.7
Cc1cc(C)c2cc(C#N)c(NCCNC(=S)NCCCN3CCOCC3)nc2c1	none
N#C/C(=C\c1cccs1)Sc1nc2ccccc2s1	Mtb FBA inh 101 (no result: Mtb BioA inh, Mtb hypoxia inh) | Mtb FBA inh conf inactive | GDH-TPI counter-2 inactive
CC(C)c1nc(NCC2CCCO2)c(C#N)c2c1COC(C)(C)C2 (stereo not drawn)	Mtb FBA inh 55.1 (no result: Mtb hypoxia inh) | Mtb FBA inh conf 123.3 | GDH-TPI counter-2 101.5
CNc1ccc(-c2ccccc2CO)cn1	Mtb FBA inh 51 (no result: Mtb hypoxia inh) | Mtb FBA inh conf 45 | GDH-TPI counter-2 27
COC(=O)c1ccc(C(=O)OC)c(=O)[nH]1	Mtb FBA inh 62.5 | Mtb FBA inh conf inactive | GDH-TPI counter-2 inactive
COc1cccc2[nH]c(C(=O)NCC3CCCO3)cc12 (stereo not drawn)	Mtb FBA inh 32.3 | Mtb FBA inh conf 125.9 | GDH-TPI counter-2 97.2
C[C@@H]1CN([C@H](C)CO)C(=O)c2cc(NC(=O)Cc3ccccc3)ccc2O[C@H]1CN(C)C(=O)Nc1ccc(F)cc1	none (no result: GDH-TPI counter-1, Mtb FBA inh, FadD28 FP inh, Mtb hypoxia inh)
O=C1Nc2ccc(S(=O)(=O)NCCCO)c3cccc1c23	Mtb FBA inh 51.9 | Mtb FBA inh conf 94.1 | GDH-TPI counter-2 61.2
N#Cc1cc2ccccc2nc1N	Mtb FBA inh 75 (no result: Mtb BioA inh) | Mtb FBA inh conf 65 | GDH-TPI counter-2 48
CCNS(=O)(=O)c1ccc2c3c(cccc13)C(=O)N2	Mtb FBA inh 65.1 | Mtb FBA inh conf 53.4 | GDH-TPI counter-2 38.0
CCOc1nc2ccccc2cc1/C=C/C(=O)O	none
C[C@@H]1CN([C@H](C)CO)C(=O)c2cc(NS(=O)(=O)c3ccc(F)cc3)ccc2O[C@H]1CN(C)S(=O)(=O)c1ccc(F)cc1	none (no result: GDH-TPI counter-1, Mtb FBA inh, FadD28 FP inh, Mtb hypoxia inh)
Cc1ccc(S(=O)(=O)N(C)C[C@H]2Oc3c(NC(=O)c4ccncc4)cccc3C(=O)N([C@H](C)CO)C[C@H]2C)cc1	none (no result: GDH-TPI counter-1, Mtb FBA inh, FadD28 FP inh, Mtb hypoxia inh)
COc1cccc2[nH]c(=O)c(-c3ccccc3)cc12	Mtb FBA inh 71.2 | Mtb FBA inh conf 46.6 | GDH-TPI counter-2 38.6
COc1ccc2[nH]c3c(N4CCc5ccccc5C4)ncnc3c2c1	Mtb FBA inh 40.1 | Mtb FBA inh conf inactive | GDH-TPI counter-2 inactive
O=C(C[C@H]1C=C[C@@H](NC(=O)Nc2ccc(C(F)(F)F)cc2)[C@@H](CO)O1)NCc1cc(F)cc(F)c1	none (no result: GDH-TPI counter-1, Mtb FBA inh, FadD28 FP inh, Mtb hypoxia inh)
COc1cccc(-c2nc3ccc(C(=O)NC(C)Cc4cccnc4)cc3o2)c1 (stereo not drawn)	Mtb FBA inh 43.2, FadD28 FP inh inconclusive | Mtb FBA inh conf 64.5 | GDH-TPI counter-2 31.7
COc1cccc2[nH]c(C(=O)NC(C)c3ccccc3)cc12 (stereo not drawn)	Mtb FBA inh 49.9 | Mtb FBA inh conf 155.7 | GDH-TPI counter-2 116.8
C[C@@H]1CN([C@@H](C)CO)C(=O)c2cc(-c3ccc(F)cc3)cnc2O[C@H]1CN(C)C(=O)C1CCC1	none (no result: GDH-TPI counter-1, Mtb FBA inh, FadD28 FP inh, Mtb hypoxia inh)
CCn1c2ccccc2c2cc(CN3CCN(C(=O)c4ccco4)CC3)ccc21	none (no result: Mtb hypoxia inh)
COc1ccc(C2NN=C(c3ccc(C)cc3)S2)cc1OC (stereo not drawn)	Mtb FBA inh 38.4 (no result: Mtb BioA inh) | Mtb FBA inh conf active | GDH-TPI counter-2 active
O=C(c1ccc2nc3ccc(Cl)cc3c(=O)n2c1)N1CCC2(CC1)OCCO2	Mtb FBA inh 40.5 | Mtb FBA inh conf active | GDH-TPI counter-2 active
CC(C)NC(=O)N[C@H]1CC[C@@H](CC(=O)NCCCN(C)C)O[C@@H]1CO	none (no result: GDH-TPI counter-1, Mtb FBA inh, FadD28 FP inh, Mtb hypoxia inh)
Cn1ccc2c(-c3ccc(C(N)=O)cc3)cc3c(c21)C1CCC3C1 (stereo not drawn)	Mtb FBA inh 53.2 (no result: GDH-TPI counter-1, Mtb hypoxia inh) | Mtb FBA inh conf 112.5 | GDH-TPI counter-2 103.1
COc1ccc2c(c1)CCCC2=NNc1nc(C(=O)NN)cs1	none (no result: GDH-TPI counter-1, Mtb BioA inh, Mtb FBA inh, FadD28 FP inh)
